{"source": "PubChem BioAssay (NCATS)", "note": "A number with no mark means an inactive call. Active and inactive are the calls of the source. The call rests on the fitted dose curve; in most records, active means well fitted inhibition curve with a large enough effect; inconclusive means small, poorly fitted or top-dose-only effect; inactive means flat fitted curve, though single readings scatter. On the % scale 0 is the no-effect control and ±100 the full control effect; potency means the concentration at half of the fitted maximal effect.", "data": [{"target": "Flap endonuclease 1 (Homo sapiens) (UniProt P39748)", "sequence (P39748 whole entry, looked up)": "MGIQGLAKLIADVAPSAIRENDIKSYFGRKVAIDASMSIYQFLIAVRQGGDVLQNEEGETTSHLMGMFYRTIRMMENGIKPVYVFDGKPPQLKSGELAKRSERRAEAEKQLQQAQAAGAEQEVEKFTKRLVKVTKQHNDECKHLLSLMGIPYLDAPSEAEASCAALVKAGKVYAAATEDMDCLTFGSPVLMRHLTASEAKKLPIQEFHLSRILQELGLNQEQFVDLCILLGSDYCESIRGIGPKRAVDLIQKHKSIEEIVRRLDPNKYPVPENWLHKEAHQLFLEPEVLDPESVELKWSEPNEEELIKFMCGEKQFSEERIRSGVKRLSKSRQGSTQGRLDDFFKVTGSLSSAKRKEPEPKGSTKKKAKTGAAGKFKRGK", "experiment": "qHTS Validation Assay for the Inhibitors of Human Flap endonuclease 1 (FEN1) (AID 488816)", "conditions": "FEN1 nuclease activity, fluorogenic DNA substrate; series mostly up to 57.1 µM; activity, negative = inhibition: at the top concentration", "source_text": "The major human flap endonuclease FEN1 is an efficient structure-specific enzyme that recognizes and cleaves a 5'-unannealed DNA flap. It belongs to the RAD2 family nucleases, which are involved in DNA metabolism and are highly conserved in prokaryotes and eukaryotes. FEN1 is a key enzyme in DNA replication, repair and maintenance of genomic stability. 5'-flap removal by FEN1 is critical for Okazaki fragment processing during lagging strand DNA synthesis, long-patch base excision repair (LP BER), and regulating or facilitating recombination events. […] Deletion of the yeast FEN1 gene, i.e. rad27, results in an increased frequency of short DNA (3-32 bp) repeats, micro- and mini-satellite formation, trinucleotide repeat expansion, spontaneous recombination events, and a severe growth defect in association with cell cycle arrest in late S/G2 phase. […] Cells from fen1-/- blastocysts show increased apoptotic cell death after ionizing radiation treatment, and chicken cells lacking the fen1 gene are hypersensitive to DNA alkylating agents, e.g. methylmethane sulfonate (MMS) and N-methyl-N'-nitro-N-nitrosoguanidine (MNNG), as well as hydrogen peroxide.\nFEN1 is found to be increased in many human cancers, including lung, brain cancer, gastric cancer, prostate cancer, pancreatic cancer and breast cancer. […] In particular, elevation of FEN1 in hormone refractory human prostate cancer cells correlates with resistant to various anticancer agents including ionizing radiation, doxorubicin, paclitaxel and vinblastine.\nThree uL of reagents (buffer in column 3 and 4 as negative control and 10 nM FEN1 in columns 1, 2, and 5-48) were dispensed into 1,536-well black solid-bottomed plate. Compounds (23 nL) were transferred via Kalypsys pin tool equipped with 1536-pin array (10 nL slotted pins, V&P Scientific, San Diego, CA). The plates were then incubated for 15 min at room temperature, and 1 uL substrate (50 nM final concentration) were added to start the reaction read twice at 0 min read and 15 min on ViewLux reader. Throughout the screen, reagent bottle and all liquid lines were chilled and made light-tight to minimize reagent degradation. All screening operations were performed on a fully integrated robotic system (Kalypsys, San Diego, CA) containing one RX-130 and two RX-90 anthropomorphic robotic arms (Staubli, Duncan, SC). Library plates were screened starting from the lowest and proceeding to the highest concentration, and a \"double-dipping\" step of the highest concentration was required to access higher concentrations of compounds. Vehicle-only plates, with DMSO being pin-transferred to the entire column 5-48 compound area, were inserted uniformly at the beginning and the end of each library in order to monitor for and record any shifts in the background, which can be affected by reagent dispensers or loss in enzyme activity overtime. Screening data was corrected, normalized, and concentration-effect relationships were derived by using publicly-available curve fitting algorithms developed in-house (http://ncgc.nih.gov/pub/openhts). A four parameter Hill equation was fitted to the concentration-response data by minimizing the residual error between the modeled and observed responses.", "units": {"activity, negative = inhibition": "%"}, "values": [{"compound": "NC(=O)CI", "activity, negative = inhibition": -1.83}, {"compound": "CCCCCCCCCCCCCC(=O)O[C@@H]1[C@@H](C)[C@@]2(O)[C@@H](C=C(CO)C[C@@]3(O)C(=O)C(C)=C[C@@H]23)C2C(C)(C)[C@@]21OC(C)=O", "note": "(stereo not given in full)", "activity, negative = inhibition": -11.1}, {"compound": "CCCN(CCC)[C@H]1CCc2c(F)ccc(O)c2C1", "activity, negative = inhibition": -3.73}, {"compound": "C[N+]1(C)CCN(c2ccccc2)CC1", "activity, negative = inhibition": -5.75}, {"compound": "CC(C)(O)[C@@H]1C2OC(=O)[C@@H]1[C@]1(O)C[C@H]3O[C@]34C(=O)O[C@H]2[C@]14C", "note": "(tested in a mixture with another compound)", "activity, negative = inhibition": -4.46}, {"compound": "C/C(O)=C(\\C#N)C(=O)Nc1cc(Br)ccc1Br", "activity, negative = inhibition": -7.61}, {"compound": "Cc1c2ccncc2c(C)c2c1[nH]c1ccccc12", "Potency": "10.6 µM (active)"}, {"compound": "C=CCN1CCc2cccc3c2[C@H]1Cc1ccc(O)c(O)c1-3", "activity, negative = inhibition": -16.1}, {"compound": "CC(N)[C@H](O)c1ccc(O)c(O)c1", "note": "(stereo not given in full)", "Potency": "2.67 µM (active)"}, {"compound": "Clc1ccc(N2CC3CCC(C2)N3)nn1", "activity, negative = inhibition": -1.9}, {"compound": "O=[N+]([O-])c1cc(O)c(O)c([N+](=O)[O-])c1", "activity, negative = inhibition": -27.9}, {"compound": "CC(N)c1cccc(Cl)c1Cl", "note": "(stereo not given)", "activity, negative = inhibition": -1.75}, {"compound": "CCCC[N+]1(C)C2CC(OC(=O)[C@H](CO)c3ccccc3)CC1C1OC12", "note": "(stereo not given in full)", "activity, negative = inhibition": -5.79}, {"compound": "C[N+](C)(C)CC#CCOC(=O)Nc1cccc(Cl)c1", "activity, negative = inhibition": -4.03}, {"compound": "CN(C(=O)Cc1ccc(Cl)c(Cl)c1)C(CN1CCCC1)c1cccc(OCC(=O)O)c1", "note": "(stereo not given)", "activity, negative = inhibition": -4.31}, {"compound": "COc1ccc(OC)c(C(O)C(C)N)c1", "note": "(stereo not given)", "activity, negative = inhibition": -6.83}, {"compound": "C=CCN1CC[C@]23c4c5ccc(O)c4O[C@H]2/C(=N/NC(=O)c2ccccc2)CC[C@@]3(O)[C@H]1C5", "activity, negative = inhibition": 0.377}, {"compound": "Oc1ccc2c3c1O[C@H]1c4oc5ccccc5c4C[C@@]4(O)C(C2)N(CC2CC2)CCC314", "note": "(stereo not given in full)", "activity, negative = inhibition": -6.46}, {"compound": "Nc1ccc(CCN2CCN(c3cccc(C(F)(F)F)c3)CC2)cc1", "activity, negative = inhibition": -3.24}, {"compound": "NCCc1c[nH]c2ccc(C(N)=O)cc12", "activity, negative = inhibition": -0.167}, {"compound": "CCCN(CCC)C1CCc2cccc(O)c2C1", "note": "(stereo not given)", "activity, negative = inhibition": -15.4}, {"compound": "CN1CC[C@@]2(C)c3cc(O)ccc3N(C)C12", "note": "(stereo not given in full)", "activity, negative = inhibition": -14.5}, {"compound": "NC(Cc1cc(O)c(O)cc1O)C(=O)O", "note": "(stereo not given)", "Potency": "0.67 µM (active)"}, {"compound": "C[C@]12Cc3cn4c(nc3C=C1CCC1C2CC[C@@]2(C)[C@H]1CC[C@@]2(O)C#N)nc1ccccc14", "note": "(stereo not given in full)", "activity, negative = inhibition": -15.1}, {"compound": "COc1ccc2c(c1O)-c1cccc3c1[C@@H](C2)N(C)CC3", "activity, negative = inhibition": -18.9}, {"compound": "COc1ccc2c(c1)C13CCCCC1C(C2)N(C)CC3", "note": "(stereo not given)", "activity, negative = inhibition": -9.24}, {"compound": "O=C(O)c1cc[c]([Hg][Cl])cc1", "activity, negative = inhibition": -2.21}, {"compound": "CCCN(CCC)CCc1c[nH]c2ccc(C(N)=O)cc12", "activity, negative = inhibition": -14.1}, {"compound": "NC(C(=O)O)c1cc(=O)[nH]o1", "note": "(stereo not given)", "activity, negative = inhibition": -0.167}, {"compound": "NC(=O)c1cc(N2CC2)c([N+](=O)[O-])cc1[N+](=O)[O-]", "activity, negative = inhibition": -5.27}, {"compound": "CC(C)[C@@]1(NC(=O)[C@@H]2C[C@@H]3c4cccc5[nH]cc(c45)C[C@H]3N(C)C2)O[C@@]2(O)[C@@H]3CCCN3C(=O)[C@H](Cc3ccccc3)N2C1=O", "activity, negative = inhibition": -7.33}, {"compound": "NC(=O)COc1c(F)cc(SCCNS(=O)(=O)c2ccccc2)cc1F", "activity, negative = inhibition": -6.21}, {"compound": "CC(N)Cc1c[nH]c2ccc(O)cc12", "note": "(stereo not given)", "activity, negative = inhibition": -5.46}, {"compound": "CCCN(CCC)[C@@H]1CCc2cccc(O)c2C1", "activity, negative = inhibition": -4.47}, {"compound": "N=C(N)c1ccc(CS(=O)(=O)F)cc1", "activity, negative = inhibition": -5.22}, {"compound": "c1ccc2cc(CC3=NCCN3)ccc2c1", "activity, negative = inhibition": -9.19}, {"compound": "CN1CCC(c2c[nH]c3ccc(O)cc23)CC1", "activity, negative = inhibition": -5.54}, {"compound": "C=CCN1CC[C@]23c4c5ccc(O)c4O[C@@H]2/C(=N/N=C2\\CC[C@@]4(O)C6Cc7ccc(O)c8c7[C@@]4(CCN6CC=C)[C@@H]2O8)CC[C@@]3(O)C1C5", "activity, negative = inhibition": -0.57}, {"compound": "COc1ccc(CNC(=O)/C=C/c2ccc3[nH]cc(CCN(C)C)c3c2)cc1", "activity, negative = inhibition": -9.77}, {"compound": "CC1(C(=O)O)C2CCC(O2)C1(C)C(=O)O", "note": "(stereo not given)", "activity, negative = inhibition": -12.4}]}]}
